This is part of a sample that, as a whole, favours compounds with a hit. Of some 83,000 tested, about 20% had one in any assay.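 Each cell line was grown in a 96-well plate and treated with one concentration of compound for 48 hours. Values below 10 were considered active.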 A number with no mark means an inactive call. Active and inactive are the calls of the source.

The test system of this assay is MDA-MB-468 breast. Put plainly: NCI-60 one-dose screen, 48 h (100 = growth as untreated, 0 = no growth, -100 = all killed). Particulars: 10 µM unless noted.
Turning to `Nc1nc(N)c(NC(=O)CNc2ccc(C(=O)O)cc2)c(N)n1`, the growth was 98.6%.

With `COc1cc2c3c(cccc3c1)C(=O)N(CCN1CCCC1)C2=O`, the growth was -3.53% (active).

As to `COc1ccc(N)c(S)c1`, the growth was 97.3%.

In the case of `Clc1ccc(-c2nnc(-c3cccc4ccccc34)o2)cc1`, the growth is 19.1%.

These data come from PubChem BioAssay (NCI).
